Experimental data published in the supplement of paper PMC7411054.

Legend:
Assay in all cases: phenotypically active (imaging signature differs from DMSO and reproducible) at any of 0.3-9 uM (binary (1 = active, 0 = inactive)); higher = active
Conditions in all cases: treatment time: 24 h
[1] = test system: A549-ACTB-RAB5A
Method in brief: (§1)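 Live-cell features were measured per well and normalised to solvent control wells after fifteen gene-edited A549, HepG2 and WPMY1 reporter lines had been treated for 24 h at 0.3, 1, 3 or 9 µM in four wells each. A condition was deviating when ≥3 of 4 wells sat beyond the 95th percentile of control Euclidean distances. It was reproducible when the median replicate Pearson correlation exceeded the 95th percentile of non-replicates. Phenotypic activity demanded both.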

[2] = test system: A549-CANX-COX4
Method in brief: as §1

[3] = test system: A549-GM130-SQSTM1
Method in brief: as §1

[4] = test system: A549-TP53BP1-CLTA
Method in brief: as §1

[5] = test system: A549-TUBA1B-RELA
Method in brief: as §1

[6] = test system: HepG2-ACTB-RAB5A
Method in brief: as §1

[7] = test system: HepG2-CANX-COX4
Method in brief: as §1

[8] = test system: HepG2-GM130-SQSTM1
Method in brief: as §1

[9] = test system: HepG2-TP53BP1-CLTA
Method in brief: as §1

[10] = test system: HepG2-TUBA1B-RELA
Method in brief: as §1

[11] = test system: WPMY1-ACTB-RAB5A
Method in brief: as §1

[12] = test system: WPMY1-CANX-COX4
Method in brief: as §1

[13] = test system: WPMY1-GM130-SQSTM1
Method in brief: as §1

[14] = test system: WPMY1-TP53BP1-CLTA
Method in brief: as §1

[15] = test system: WPMY1-TUBA1B-RELA
Method in brief: as §1

Measured: phenotypically active

COC(=O)c1c(C)cc(OC(=O)c2c(C)cc(O)c(C=O)c2O)c(C)c1O [Atranorin]
inactive: [1] 0 | [2] 0 | [3] 0 | [4] 0 | [5] 0 | [6] 0 | [7] 0 | [8] 0 | [9] 0 | [10] 0 | [11] 0 | [12] 0 | [13] 0 | [14] 0 | [15] 0

Cc1c(OCC(F)(F)F)ccnc1CS(=O)c1nc2ccccc2[nH]1 (stereo not given) [lansoprazole]
inactive: [1] 0 | [2] 0 | [3] 0 | [4] 0 | [5] 0 | [6] 0 | [7] 0 | [8] 0 | [9] 0 | [10] 0 | [11] 0 | [12] 0 | [13] 0 | [14] 0 | [15] 0

CCCCCN(C)CCC(O)(P(=O)(O)O)P(=O)(O)O [ibandronate]
inactive: [1] 0 | [2] 0 | [3] 0 | [4] 0 | [5] 0 | [6] 0 | [7] 0 | [8] 0 | [9] 0 | [10] 0 | [11] 0 | [12] 0 | [13] 0 | [14] 0 | [15] 0

COC(=O)C1CC23C=CCN4CCC5(c6ccccc6NC15[C@H]2C)C43 (stereo not given in full) [Vindolinine dichlorhydrate]
inactive: [1] 0 | [2] 0 | [3] 0 | [4] 0 | [5] 0 | [6] 0 | [7] 0 | [8] 0 | [9] 0 | [10] 0 | [11] 0 | [12] 0 | [13] 0 | [14] 0 | [15] 0

C[C@@H]1C(=O)O[C@H]2C[C@@]34[C@H]5C[C@@H](C(C)(C)C)[C@]36[C@@H](OC(=O)[C@@H]6O)O[C@@]4(C(=O)O5)[C@]21O [Ginkgolide A]
inactive: [1] 0 | [2] 0 | [3] 0 | [4] 0 | [5] 0 | [6] 0 | [7] 0 | [8] 0 | [9] 0 | [10] 0 | [11] 0 | [12] 0 | [13] 0 | [14] 0 | [15] 0

CC(C)NCC(O)c1ccc(NS(C)(=O)=O)cc1 (stereo not given) [sotalol]
inactive: [1] 0 | [2] 0 | [3] 0 | [4] 0 | [5] 0 | [6] 0 | [7] 0 | [8] 0 | [9] 0 | [10] 0 | [11] 0 | [12] 0 | [13] 0 | [14] 0 | [15] 0

CCn1c(=O)c2cc(C(N)=O)c(N)nc2n(C2CC2)c1=O
inactive: [1] 0 | [2] 0 | [3] 0 | [4] 0 | [5] 0 | [6] 0 | [7] 0 | [8] 0 | [9] 0 | [10] 0 | [11] 0 | [12] 0 | [13] 0 | [14] 0 | [15] 0

Cn1c(=O)c2[nH]cnc2n(C)c1=O [Aminophylline]
inactive: [1] 0 | [2] 0 | [3] 0 | [4] 0 | [5] 0 | [6] 0 | [7] 0 | [8] 0 | [9] 0 | [10] 0 | [11] 0 | [12] 0 | [13] 0 | [14] 0 | [15] 0

CCCCc1nc(Cl)c(CO)n1Cc1ccc(-c2ccccc2-c2nnn[nH]2)cc1 [losartan]
inactive: [1] 0 | [2] 0 | [3] 0 | [4] 0 | [5] 0 | [6] 0 | [7] 0 | [8] 0 | [9] 0 | [10] 0 | [11] 0 | [12] 0 | [13] 0 | [14] 0 | [15] 0

CC(=O)c1ccc(S(=O)(=O)NC(=O)NC2CCCCC2)cc1 [acetohexamide]
inactive: [1] 0 | [2] 0 | [3] 0 | [4] 0 | [5] 0 | [6] 0 | [7] 0 | [8] 0 | [9] 0 | [10] 0 | [11] 0 | [12] 0 | [13] 0 | [14] 0 | [15] 0

CC(C)OC(=O)C(C)(C)Oc1ccc(C(=O)c2ccc(Cl)cc2)cc1 [Fenofibrate]
inactive: [1] 0 | [2] 0 | [3] 0 | [4] 0 | [5] 0 | [6] 0 | [7] 0 | [8] 0 | [9] 0 | [10] 0 | [11] 0 | [12] 0 | [13] 0 | [14] 0 | [15] 0

CCCCOc1cc(C(=O)OCCN(CC)CC)ccc1N [oxybuprocaine]
inactive: [1] 0 | [2] 0 | [3] 0 | [4] 0 | [5] 0 | [6] 0 | [7] 0 | [8] 0 | [9] 0 | [10] 0 | [11] 0 | [12] 0 | [13] 0 | [14] 0 | [15] 0
